Results: the OligoGym collection
Note: reference of the scale not given here.

Each sequence was assayed against FAM151A (assay: pooled miR-30 sensor sort-seq; sequence = guide strand). Conditions: shRNA.
Work on ATGACCACCACAGACACACAGG yielded a sensor-assay potency score (higher = more potent) of -1.21. TAGACTTGGTGGACAGCAGTGT was tested, and the sensor-assay potency score (higher = more potent) was 0.813. Sequence TACATTGACGTCAGCCTCCAGG has a sensor-assay potency score (higher = more potent) of -0.38. TTCCTCTGTCAGCTGCCGCAGG gave a sensor-assay potency score (higher = more potent) of -0.626. For TAGCATATCTGTGAGCAGCTGT, the sensor-assay potency score (higher = more potent) was 0.652. TAGCCTGTAGTAGACTCGGGTC gave a sensor-assay potency score (higher = more potent) of -0.281.

The sequences below were run against FAM151B in the same assay as above. Conditions: shRNA.
TAGAGTATTATCACTGTTTGTT was tested, and the sensor-assay potency score (higher = more potent) was 0.198. Work on TTTTCCAGTCCAAATAGTCAGG yielded a sensor-assay potency score (higher = more potent) of -1.41. In the case of TAATGTAAAGTAAATCTTCAAC, the sensor-assay potency score (higher = more potent) is reported as -0.985. For TATGAAACCAAAACACAGGAAA, the sensor-assay potency score (higher = more potent) was -1.05. TTAGCTGCATGATACCAGGTGA showed a sensor-assay potency score (higher = more potent) of -0.378. In the case of TCTTCTGCTGTAATCTGGCTAT, the sensor-assay potency score (higher = more potent) is reported as -0.597. Work on TATTGCTTTTCATAACTTCAGT yielded a sensor-assay potency score (higher = more potent) of -0.677. TATTTTCACTCCAAGATCCTGG showed a sensor-assay potency score (higher = more potent) of -0.051. TTGAAATCCAGCTTGATGCCTT gave a sensor-assay potency score (higher = more potent) of 0.157. TTTGCATCTATTACTTTGCTAT gave a sensor-assay potency score (higher = more potent) of -0.561. Sequence TACAACTGCCAGACTTTTGAAA has a sensor-assay potency score (higher = more potent) of -0.597. With TTTGATTTCTTTAACAGCCAAA the sensor-assay potency score (higher = more potent) was -1.02.

Each sequence was assayed against FAM154A in the same assay as above. Conditions: shRNA.
TTAATCTGAAGTGCAGGTCGGC was tested, and the sensor-assay potency score (higher = more potent) was -0.481. Work on AAGCTTGGTACTTATCTCGAAA yielded a sensor-assay potency score (higher = more potent) of -0.971. Work on TTGGCTTGAAGGACTCTCTGGG yielded a sensor-assay potency score (higher = more potent) of 0.798. TTGTAGTCATCCTTGGTGGTGG showed a sensor-assay potency score (higher = more potent) of 0.0888. TTGTTTTTTGTCATTTTAGGGA gave a sensor-assay potency score (higher = more potent) of -0.361. Sequence TTATCTCGAAACTCAGTGGTGT has a sensor-assay potency score (higher = more potent) of 0.244. With TTTGTATATCCTGTGACCCAAA the sensor-assay potency score (higher = more potent) was -1.34. Work on TTGTCCAACAAATAATTCTCAG yielded a sensor-assay potency score (higher = more potent) of -0.941. For TAGTTCTCGGTATATTCGGAGA, the sensor-assay potency score (higher = more potent) was -1.23. With TAATCTGAAGTGCAGGTCGGCA the sensor-assay potency score (higher = more potent) was -1.32. TTAGTCACATCCTCCAAGGGGA gave a sensor-assay potency score (higher = more potent) of 0.0144. TTTTATGGGGTAATCGTCCTGG was tested, and the sensor-assay potency score (higher = more potent) was 0.26.

The sequences below were run against FAM162A in the same assay as above. Conditions: shRNA.
TAACCATGAAGATGCATCCTAC was tested, and the sensor-assay potency score (higher = more potent) was -0.864. TAGATAGCTGATCTTCACTCGC was tested, and the sensor-assay potency score (higher = more potent) was 0.225. Work on TTCTACAGCAGAAATACGGAAA yielded a sensor-assay potency score (higher = more potent) of -0.939. ATAGCTGATCTTCACTCGCATC showed a sensor-assay potency score (higher = more potent) of -1.3. ATAACCTAAAACAGCTTCCTGC showed a sensor-assay potency score (higher = more potent) of -0.549. With TTCACTCGCATCTTGTTCTTTG the sensor-assay potency score (higher = more potent) was -0.205. TAAAACAGCTTCCTGCTGCCAG was tested, and the sensor-assay potency score (higher = more potent) was -0.369. TCATCTTCCTTTTTGAAGCGAC showed a sensor-assay potency score (higher = more potent) of -0.679. In the case of TTAAAGTCTCGTGTCTTTGGGC, the sensor-assay potency score (higher = more potent) is reported as 0.109. TTTTTGAAGCGACCTGACCATA showed a sensor-assay potency score (higher = more potent) of -1.33.
